# In PubChem BioAssay (NCATS):
# Where “and” joins values, the source holds several entries; their conditions need not be identical. Equal entries are not always repeated. Inconclusive results are not listed. A call without a number means that no potency is given here. Calls of active or inactive are those of the source. Unless noted, calls come from the whole dose curve; as a rule, active = well fitted curve in the direction sought with a large enough effect; inconclusive = small, poorly fitted or top-dose-only effect, or another doubt; inactive = no such curve, though single readings can be large; an effect the other way counts as inactive or inconclusive.
# Experiments:
# [1] = test system: Zika virus NS2B-NS3 protease (linked construct); test: Primary screen NINDS Rhodamine qHTS for Zika virus inhibitors (AID 1347160); note: nearly all actives have a fitted effect of over 55% in size
# Method in brief: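 Kinetic fluorescence (Ex 480 nm, Em 540 nm) over 15 min with 1.5 microM Rhodamine110 peptide and 25 nM linked protease.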
# [2] = target: Calcium and integrin-binding protein 1 (Homo sapiens) (UniProt Q99828); test: Primary qHTS for Identification of Calcium Integrin Binding Protein 1 (CIB1) Competitor (AID 1508620);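 note: GST tagged CIB1 binding a fluorescein labelled alphaIIb integrin peptide tracer; top concentration of the series differs between compounds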
# Method in brief: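 Fluorescence polarization competition: GST-tagged CIB1 (1 uM final) preincubated with compound 15 min at room temperature, then FITC-labelled alphaIIb peptide (100 nM final) added. After 15 min at room temperature, polarization read at Ex 480/Em 540.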
# [3] = Primary qHTS for inhibitors of nuclear receptor binding SET domain protein 2 (NSD2) in an isogenic RCH-ACV NSD2 p.E1099K mutant (9B) (AID 1645876); note: potency is the fitted concentration of half-maximal effect; nearly all actives have a fitted effect of over 70% in size
# [4] = Primary qHTS for inhibitors of nuclear receptor binding SET domain protein 2 (NSD2) in an RCH-ACV wild type WT cells (2C) (AID 1645877); note: potency is the fitted concentration of half-maximal effect; nearly all actives have a fitted effect of over 70% in size
# [5] = target: Glutathione peroxidase 1 (Homo sapiens) (UniProt P07203); test: Primary qHTS Assay for Inhibitors of Recombinant Selenoprotein Glutathione Peroxidase 1 (GPX1) (AID 1845191); note: nearly all actives have a fitted effect of over 65% in size; note: potency is the fitted concentration of half-maximal effect
# Method in brief: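 GR-coupled assay: compounds preincubated 30 min at room temperature with GPX1, then reaction started with CHP; final 10 nM GPX1, 1 mM GSH, 0.5 mM CHP, 0.5 mM NADPH, 100 nM GR, 0.01% BSA, pH 7.5 Tris buffer. NADPH fluorescence (340/450 nm) read at 0 and 15 min.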
# [6] = target: Phospholipid hydroperoxide glutathione peroxidase GPX4 (Homo sapiens) (UniProt P36969); test: Primary qHTS Assay for Inhibitors of Recombinant Selenoprotein Glutathione Peroxidase 4 (GPX4) (AID 1845192); conditions: outcome: dose series up to 50 µM unless noted; note: nearly all actives have a fitted effect of over 65% in size; note: potency is the fitted concentration of half-maximal effect
# Method in brief: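 GR-coupled assay: recombinant GPX4 preincubated 30 min with compound at room temperature; final 200 nM GPX4, 1 mM GSH, 0.5 mM cumene hydroperoxide, 0.5 mM NADPH, 100 nM GR, 0.01% BSA, pH 7.5 Tris. NADPH fluorescence (340/450 nm) read at 0 and 15 min.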
# [7] = target: Luciferin 4-monooxygenase (Photinus pyralis) (UniProt P08659); test: Primary firefly luciferase (FLuc) qHTS assay for identification of artifact compounds. (AID 1845220); note: nearly all actives have a fitted effect of over 60% in size
# Method in brief: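 Enzymatic FLuc inhibition assay: compounds pre-exposed to luciferin/ATP (10 uM each) for 15 min, then purified P. pyralis enzyme at 10 nM added. Read-out: luminescence at 5 min.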
# [8] = test system: Nanoluciferase (engineered Oplophorus gracilirostris luciferase); test: Primary Nanoluciferase (NLuc) qHTS assay for identification of artifact compounds. (AID 1845222);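 note: NLuc secreted into diluted conditioned medium of S16 cells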
# Method in brief: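 S16 cell supernatant NLuc, 1:55; cpds qHTS; 15 min RT dark; Nano-Glo substrate 1:100, 5 min; luminescence; Hill fit of % inhibition.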
# [9] = Primary redox qHTS assay for identification of artifact compounds. (AID 1845223)
# Method in brief: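 Amplex Red (25 uM) and HRP (250 mU/mL) in HBSS, with compounds for 15 min, then 250 uM DTT for 30 min, room temperature, dark. Fluorescence 525/598 nm read; normalized to DMSO and 10 uM DA3003; Hill fit.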
# JEG-3 = test: Primary qHTS to identify gynecologic anti-cancer compounds using libraries of approved drugs and bioactive compounds (AID 1345084); conditions: Gynecologic cancer cell panel viability, ATPlite luminescence, 48 h; series mostly up to 57.5 µM; note: nearly all actives have a fitted effect of over 55% in size; note: potency is the fitted concentration of half-maximal effect
# Method in brief: (§1)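 Five-concentration response, 48 h; readout is ATP-driven luciferase luminescence.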
# [10] = P-glycoprotein substrates identified in KB-8-5-11 adenocarcinoma cell line, qHTS therapeutic library screen (AID 1346987); note: potency is the fitted concentration of half-maximal effect; nearly all actives have a fitted effect of over 65% in size
# Method in brief: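 KB-8-5-11, a colchicine-selected P-gp-overexpressing KB-3-1 subline, was grown without colchicine for the assay. Cells were seeded at 500 cells/well, dosed in concentration-response and incubated 72 h at 37 degree C, 5% CO2. Viability was read by CellTiter-Glo luminescence.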
# Es-2 = test: Primary qHTS to identify gynecologic anti-cancer compounds using libraries of approved drugs and bioactive compounds (AID 1345084); conditions: Gynecologic cancer cell panel viability, ATPlite luminescence, 48 h; series mostly up to 57.5 µM; note: nearly all actives have a fitted effect of over 55% in size; note: potency is the fitted concentration of half-maximal effect
# Method in brief: as §1
# HeLa = test: as above; conditions: Gynecologic cancer cell panel viability, ATPlite luminescence, 48 h; series mostly up to 57.5 µM
# Method in brief: as §1
# OV90 = test: as above; conditions: Gynecologic cancer cell panel viability, ATPlite luminescence, 48 h; series mostly up to 57.5 µM
# Method in brief: as §1
# Tov-21-G = test: as above; conditions: Gynecologic cancer cell panel viability, ATPlite luminescence, 48 h; series mostly up to 57.5 µM
# Method in brief: as §1
# Tov112D = test: as above; conditions: Gynecologic cancer cell panel viability, ATPlite luminescence, 48 h; series mostly up to 57.5 µM
# Method in brief: as §1
# Hek293T = test: as above; conditions: Gynecologic cancer cell panel viability, ATPlite luminescence, 48 h, control line for the selectivity index; series mostly up to 57.5 µM
# Method in brief: as §1
# [11] = qHTS drug screen for cell cycle checkpoint inhibitors in PARPi-resistant BRCA-mutant ovarian cancer cell lines. (AID 1963452; calls by dose curve); conditions: PEO1/OlaR viability, CellTiter-Glo luminescence, 96 h, stronger effect = lower value
# Method in brief: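 PEO1, PEO4 and PEO1/OlaR ovarian cancer cells, 600 per well, exposed 96 h at 37C to a dilution series. Viability read by CellTiter-Glo luminescence, normalized to DMSO and empty wells; activity summarized as Z-AUC.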
# [12] = measured here: PEO1 parental Z-AUC
# Glutathione peroxidase 1 (Homo sapiens), sequence (P07203 whole entry, looked up): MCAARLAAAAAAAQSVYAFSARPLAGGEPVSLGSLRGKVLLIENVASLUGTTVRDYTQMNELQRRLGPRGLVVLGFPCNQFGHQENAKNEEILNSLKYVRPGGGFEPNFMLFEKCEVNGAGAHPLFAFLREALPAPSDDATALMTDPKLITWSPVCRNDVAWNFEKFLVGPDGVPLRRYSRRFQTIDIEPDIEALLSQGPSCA
# Calcium and integrin-binding protein 1 (Homo sapiens), sequence (Q99828 whole entry, looked up): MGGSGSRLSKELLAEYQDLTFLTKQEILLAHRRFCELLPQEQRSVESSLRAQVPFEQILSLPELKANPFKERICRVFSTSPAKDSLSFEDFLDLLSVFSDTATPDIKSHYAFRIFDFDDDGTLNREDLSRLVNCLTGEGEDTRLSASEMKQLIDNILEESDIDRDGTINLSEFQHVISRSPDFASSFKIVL
# Phospholipid hydroperoxide glutathione peroxidase GPX4 (Homo sapiens), sequence (P36969 whole entry, looked up): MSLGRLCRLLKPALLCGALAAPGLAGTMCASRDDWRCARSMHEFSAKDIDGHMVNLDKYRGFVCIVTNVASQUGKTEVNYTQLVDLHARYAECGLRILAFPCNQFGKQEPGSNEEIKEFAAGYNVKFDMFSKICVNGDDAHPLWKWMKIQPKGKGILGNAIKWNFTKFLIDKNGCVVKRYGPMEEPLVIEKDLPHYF
compound,measurement,setting,value
CCOc1cc(CNC2CCCC2)cc(Cl)c1OCc1ccc(Cl)cc1,Potency,[1],inactive
same,outcome,[2],inactive
same,Potency,[3],11.5 µM (active)
same,Potency,[4],14.5 µM (active)
same,Potency,[5],inactive
same,Potency,[6],inactive
same,Potency,[7],inactive
same,Potency,[8],inactive
same,Potency,[9],inactive
same,Potency,JEG-3,inactive
CC[C@]1(O)C[C@H]2CN(CCC3C(=Nc4ccccc43)[C@@](C(=O)OC)(c3cc4c(cc3OC)N(C)[C@H]3[C@@](O)(C(N)=O)[C@H](O)[C@]5(CC)C=CCN6CC[C@]43[C@@H]65)C2)C1 (some centres not stated),Potency,[10],3.66 µM (active)
same,Potency,[1],inactive
same,outcome,[2],inactive
same,Potency,[3],0.0515 µM (active)
same,Potency,[4],0.023 µM (active)
same,Potency,[6],inactive
same,Potency,[7],inactive
same,Potency,[8],inactive
same,Potency,Es-2,0.794 µM (active)
same,Potency,HeLa,0.398 µM (active)
same,Potency,JEG-3,0.1 µM (active)
same,Potency,OV90,5.01 µM (active)
same,Potency,Tov-21-G,0.316 µM (active)
same,Potency,Tov112D,0.1 µM (active)
CC1CCC2(NC1)OC1CC3C4CC=C5CC(O[C@@H]6O[C@H](CO)[C@@H](O[C@@H]7O[C@@H](C)[C@H](O)[C@@H](O)[C@H]7O)[C@H](O)[C@H]6O[C@@H]6O[C@@H](C)[C@H](O)[C@@H](O)[C@H]6O)CCC5(C)C4CCC3(C)C1C2C (some centres not stated),Potency,[1],inactive
same,Potency,[3],3.46 µM (active)
same,Potency,[4],3.88 µM (active)
same,Potency,[5],inactive
same,Potency,[6],inactive
same,"activity change, negative = inhibition",[7],-5.29% [at 11.6 µM] (inactive)
same,"activity, negative = inhibition",[8],-1.63% [at 11.6 µM] (inactive)
same,"activity change, negative = cytotoxicity",HeLa,-18.6% [at 11.6 µM] (inactive)
same,"activity change, negative = cytotoxicity",Hek293T,-11.9% [at 11.6 µM] (inactive)
same,"activity change, negative = cytotoxicity",JEG-3,4.54% [at 11.6 µM] (inactive)
same,"activity change, negative = cytotoxicity",Tov-21-G,-23.3% [at 11.6 µM] (inactive)
same,"activity change, negative = cytotoxicity",Tov112D,-18.2% [at 11.6 µM] (inactive)
COc1ccc(NC(=O)N2CCc3c2ccc2ccccc32)cc1N1CCN(C)CC1,Potency,[1],inactive
same,outcome,[2],inactive
same,Potency,[3],14.5 µM (active)
same,Potency,[4],14.5 µM (active)
same,Potency,[5],inactive
same,Potency,[6],inactive
same,Potency,[7],inactive
same,Potency,[8],inactive
same,Potency,[9],inactive
same,Potency,Es-2,inactive
same,Potency,HeLa,inactive
same,Potency,Hek293T,inactive
same,Potency,JEG-3,inactive
same,Potency,OV90,inactive
same,Potency,Tov-21-G,inactive
same,Potency,Tov112D,inactive
C=C(C)C(=O)O[C@H]1[C@H]2C(=C)C(=O)O[C@@H]2C[C@@H](C)[C@@H]2O[C@@H]2C(=O)[C@](C)(O)[C@@H]1OC(C)=O,Potency,[1],inactive
same,outcome,[2],inactive
same,Potency,[3],2.82 µM (active)
same,Potency,[4],1.42 µM (active)
same,Potency,[5],inactive
same,Potency,[6],inactive
same,Potency,[7],inactive
same,Potency,[8],inactive
same,Potency,HeLa,inactive
same,Potency,Hek293T,10 µM (active)
same,Potency,OV90,inactive
same,Potency,Tov112D,inactive
CCOc1ccc(-c2nc(-c3cccc4c3CCC4NCCO)no2)cc1OCC (configuration not stated),Potency,[1],inactive
same,Potency,[3],6.49 µM (active)
same,Potency,[4],7.28 µM (active)
same,Potency,[5],inactive
same,Potency,[6],inactive
same,Potency,[7],inactive
same,Potency,[8],inactive
same,Potency,[9],inactive
same,Potency,HeLa,inactive
same,Potency,Hek293T,inactive
same,Potency,JEG-3,inactive
same,Potency,Tov-21-G,inactive
same,Potency,Tov112D,inactive
CC[C@@H](C)[C@H]1C(=O)O[C@H](C(C)C)C(=O)N(C)[C@@H](C(C)C)C(=O)O[C@H](C(C)C)C(=O)N(C)[C@@H](C(C)C)C(=O)O[C@H](CC(C)C)C(=O)N1C,Potency,[1],inactive
same,outcome,[2],inactive
same,Potency,[3],5.41 µM (active)
same,Potency,[4],2.16 µM (active)
same,Potency,[5],inactive
same,Potency,[6],inactive
same,Potency,[7],inactive
same,Potency,[8],inactive
same,Potency,[9],inactive
same,Potency,JEG-3,inactive
N#Cc1cccc(C#N)c1-c1nc2c3ccccc3c3cc(Cl)ccc3c2[nH]1,Potency,[1],inactive
same,Potency,[3],10.3 µM (active)
same,Potency,[4],10.3 µM (active)
same,Potency,[6],inactive
same,Potency,[7],inactive
same,Potency,[8],inactive
same,Potency,Es-2,inactive
same,Potency,Hek293T,inactive
same,Potency,JEG-3,inactive
same,Potency,OV90,inactive
same,Potency,Tov-21-G,inactive
same,Potency,Tov112D,inactive
COc1ccc(-c2cc(C(O)C3CCCCN3)c3ccccc3n2)cc1 (configuration not stated),Potency,[10],20.6 µM (active)
same,Potency,[1],inactive
same,outcome,[2],inactive
same,Potency,[3],7.42 µM (active)
same,Potency,[4],4.68 µM (active)
same,Potency,[5],20.2 µM (active)
same,Potency,[6],22.7 µM (active)
same,Potency,[7],inactive
same,Potency,[8],inactive
same,Potency,[9],inactive
same,Z-AUC,[11],-0.506 (inactive)
same,Z-AUC,[11]; [12],-0.864
same,Z-AUC,[11]; measured here: PEO4 Z-AUC,-0.334
same,Potency,OV90,31.6 µM (active)
C=C1C(=O)O[C@H]2[C@H]1[C@@H](OC(=O)/C(C)=C\C)C[C@]1(C)O[C@@H]1[C@H]1O[C@H]1C(=C)[C@H]2O,Potency,[1],inactive
same,outcome,[2],inactive
same,Potency,[3],7.13 µM (active)
same,Potency,[4],4.5 µM (active)
same,Potency,[5],inactive
same,Potency,[6],inactive
same,Potency,[7],inactive
same,Potency,[8],inactive
same,Potency,[9],inactive
same,Potency,Es-2,11.2 µM (active)
same,Potency,HeLa,inactive
same,Potency,OV90,inactive
C=CC(=O)Nc1cccc(Nc2nc(Nc3ccc(Oc4ccnc(C(=O)NC)c4)cc3)ncc2F)c1,Potency,[1],inactive
same,outcome,[2],inactive
same,Potency,[3],10.3 µM (active) and 5.9 µM (active)
same,Potency,[4],10.3 µM (active) and 6.61 µM (active)
same,Potency,[5],inactive
same,Potency,[6],inactive
same,Potency,[7],inactive
same,Potency,[8],inactive
same,Potency,[9],inactive
same,Z-AUC,[11],-0.493 (inactive)
same,Z-AUC,[11]; [12],-0.105
same,Z-AUC,[11]; measured here: PEO4 Z-AUC,-0.427
same,Potency,JEG-3,inactive
same,Potency,OV90,inactive
CCOP(=O)(Cc1ccc(C(=O)Nc2ccc(Br)cc2C#N)cc1)OCC,Potency,[1],inactive
same,outcome,[2],inactive
same,Potency,[5],inactive
same,Potency,[6],inactive
same,Potency,[7],inactive
same,Potency,[8],inactive
same,Potency,Es-2,inactive
same,Potency,HeLa,inactive
same,Potency,Hek293T,inactive
same,Potency,JEG-3,inactive
same,Potency,OV90,inactive
same,Potency,Tov-21-G,inactive
same,Potency,Tov112D,inactive
COc1cc2nc(N3CCN(C)CC3)nc(NC3CCN(Cc4ccccc4)CC3)c2cc1OC,Potency,[10],16.4 µM (active)
same,Potency,[1],inactive
same,Potency,[3],6.49 µM (active)
same,Potency,[4],5.78 µM (active)
same,Potency,[5],inactive
same,Potency,[7],inactive
same,Potency,[8],inactive
same,Potency,HeLa,inactive
same,Potency,Hek293T,inactive
same,Potency,OV90,22.4 µM (active)
